Shown are actives, neighbours in structure and some others; about 1.5% of the full set was active somewhere.
PI5P4K alpha inh: qHTS for Inhibitors of phosphatidylinositol 5-phosphate 4-kinase (PI5P4K); max response, %; PI5P4Kalpha enzyme, ADP-Glo luminescence, 60 min; active compounds read low; 330,000 compounds, 1.2% hits; Phosphatidylinositol 5-phosphate 4-kinase type-2 alpha (Homo sapiens), P48426; active means max response of -50% or lower; inconclusive means between -30% and -50%; inactive means -30% or higher; further: value at the top dose of about 77 µM
Target sequence (P48426 whole entry, looked up): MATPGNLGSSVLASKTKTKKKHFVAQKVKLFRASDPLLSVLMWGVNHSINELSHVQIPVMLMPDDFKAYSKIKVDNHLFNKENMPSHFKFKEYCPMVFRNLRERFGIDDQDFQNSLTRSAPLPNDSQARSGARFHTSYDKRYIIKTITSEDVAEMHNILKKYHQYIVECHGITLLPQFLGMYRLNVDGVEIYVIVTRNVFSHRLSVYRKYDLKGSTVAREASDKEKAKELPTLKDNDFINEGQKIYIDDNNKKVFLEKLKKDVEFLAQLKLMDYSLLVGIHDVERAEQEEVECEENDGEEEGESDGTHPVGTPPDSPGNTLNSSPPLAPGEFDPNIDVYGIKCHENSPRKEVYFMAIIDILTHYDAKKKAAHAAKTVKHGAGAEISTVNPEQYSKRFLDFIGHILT
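PI5P4Kalpha ADP-Glo assay; 5 microM ATP final; 60 min RT reaction; HEPES pH 7.4/EGTA/CHAPS, 5% DMSO; controls lacking substrate or enzyme; luminescent end-point.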
FEN1 inh: qHTS Assay for the Inhibitors of Human Flap endonuclease 1 (FEN1) | AID 588795, 2011 | Recombinant FEN1 flap cleavage, fluorescence, 15 min | P39748 | 390,000 compounds, 0.35% hits | Potency, µM (doses to about 114 µM), for inactives: top-dose activity change, negative = inhibition, most hits filed as inhibitors; further: potency means the concentration at half of the fitted maximal effect; nearly all actives have a fitted effect of over 65% in size
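Enzyme 10 nM, 15 min RT preincubation with compound; start with substrate 50 nM final; reads at 0 and 15 min; qHTS titration, four-parameter Hill fit.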
KAT2A inh: qHTS Assay for Inhibitors of GCN5L2; Histone acetyltransferase KAT2A (Homo sapiens), Q92830; GCN5L2 HAT assay, ThioGlo1 CoA-SH fluorescence; Potency, µM (highest dose often 58.9 µM), for the others: at the highest dose activity change, negative = inhibition, hits mostly inhibitors; 390,000 compounds, 0.21% hits; further: potency means the concentration at half of the fitted maximal effect
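Titration-based screen in which CoA formation is detected via maleimide probe ThioGlo1 (50uM) turning fluorescent on thiol reaction; substrates H3(1-25) 75uM and acetyl-CoA 70uM, GCN5L2 20nM, 20 min incubation at room temperature.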
RECQ1 inh-1: qHTS Assay for Inhibitors of RecQ-Like Dna Helicase 1 (RECQ1); ATP-dependent DNA helicase Q1 (Homo sapiens), P46063; Potency, µM (titrated, usually from 57.3 µM), inactives show top-dose activity, negative = inhibition, hits mostly inhibitors; AID 2549, 2010; 240,000 compounds, 0.54% hits; RECQ1 DNA unwinding, red fluorescence kinetic read;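 further: potency means the concentration at half of the fitted maximal effect; plate controls were vehicle for no effect and no enzyme for full effect; nearly all actives have a fitted effect of over 30% in size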
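RECQ1T1 50 nM; forked duplex (20 bp + 30-nt ss tails) 200 nM, ATP 2 mM final; pH 8.0, 2 mM MgCl2, 2.5 ug/ml poly(dI-dC); 15 min compound preincubation; discontinuous kinetic read over 2 h at RT.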
BLM inh: qHTS Assay for Inhibitors of Bloom's syndrome helicase (BLM) | RecQ-like DNA helicase BLM (Homo sapiens), P54132 | recombinant BLM DNA unwinding, fluorescence dequenching | Potency, µM (top dose mostly 56.1 µM), for the others: at the top dose activity change, negative = inhibition, most hits filed as inhibitors | 350,000 compounds, 0.2% hits;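 further: potency means the concentration at half of the fitted maximal effect; plate controls were vehicle for no effect and no enzyme for full effect; nearly all actives have a fitted effect of over 35% in size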
APEX1 inh: qHTS Assay for Inhibitors of the Human Apurinic/apyrimidinic Endonuclease 1 (APE1); AID 2517, 2012; Potency, µM (top dose mostly 65.8 µM), for inactives: at the highest dose activity change, negative = inhibition, hits mostly inhibitors; 350,000 compounds, 0.35% hits; recombinant APE1, TAMRA/BHQ-2 abasic DNA cleavage fluorescence;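 further: potency means the concentration at half of the fitted maximal effect; plate controls were vehicle for no effect and reference inhibitor for full effect; nearly all actives have a fitted effect of over 55% in size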
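Readout is kinetic fluorescence (ex 525, em 598 nm) from cleavage of 50 nM TAMRA/BHQ-2 THF abasic duplex by 0.75 nM APE1, compound added 15 min beforehand at RT.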
RECQ1 inh conf: Confirmation qHTS Assay for Inhibitors of RecQ-Like Dna Helicase 1 (RECQ1) | shares compounds with RECQ1 inh-1 | RECQ1 helicase DNA unwinding, fluorescence | Potency, µM (highest dose often 229 µM), without a hit: at the top dose activity change, negative = inhibition, usual class: inhibitors | 610 compounds, 28% hits; further: potency means the concentration at half of the fitted maximal effect; nearly all actives have a fitted effect of over 45% in size
RECQ1 ADP FP: Counterscreen for RECQ1 Inhibitors: ADP Fluorescence Polarization Displacement Assay; shares compounds with RECQ1 inh-1; ADP fluorescence polarization displacement counterscreen; Potency, µM (top dose mostly 228 µM), inactives show at the highest dose activity change, negative = inhibition, usual class: inhibitors; 530 compounds, 27% hits; AID 2711, 2010; further: potency means the concentration at half of the fitted maximal effect; nearly all actives have a fitted effect of over 45% in size
RECQ1 inh-2: Confirmation qHTS Assay for Inhibitors of RecQ-Like Dna Helicase 1 (RECQ1) - Round 2 Cherry Picks. shares compounds with RECQ1 inh-1. recombinant RECQ1 DNA unwinding, red fluorescence. Potency, µM (titrated, usually from 119 µM), without a hit: at the highest dose activity, negative = inhibition, most hits filed as inhibitors. 1,100 compounds, 15% hits. AID 504841, 2011; further: potency means the concentration at half of the fitted maximal effect; nearly all actives have a fitted effect of over 50% in size
An asterisk follows results filed as active; [ ] = another dose, or the depositor's remark. Unless noted, the call rests on the fitted dose curve; in most records, active means well fitted curve in the direction sought with a large enough effect; inconclusive means small, poorly fitted or top-dose-only effect, or another doubt; inactive means no such curve, though single readings can be large; an effect the other way counts as inactive or inconclusive. Unless noted, on the % scale 0 is the no-effect control and ±100 the full control effect.

What do the screens show for `CC(=O)C(C(C)=O)C1(O)C(=O)c2ccccc2C1=O`?
PI5P4K alpha inh: 3.1; FEN1 inh: -4.2%; KAT2A inh: -0.6%; RECQ1 inh-1: inconclusive; BLM inh: inconclusive; APEX1 inh: inconclusive; RECQ1 inh-2: -9.0%

Results for CC(C)(C)C(=O)OCC(=O)[C@H]1CC[C@H]2[C@@H]3CCC4=CC(=O)CC[C@]4(C)[C@H]3CC[C@]12C ?
APEX1 inh: 11.0%

What do the screens show for `Cc1ccc(C(=O)Nc2ccc3c4c(cccc24)CC3)cc1[N+](=O)[O-]`?
PI5P4K alpha inh: 0.2; FEN1 inh: 5.3%; KAT2A inh: -1.7%; RECQ1 inh-1: -6.6%; BLM inh: 2.1%; APEX1 inh: -5.3%

Results for O=C1CSC(=S)N1c1cccnc1 ?
FEN1 inh: -13.3%; KAT2A inh: 15.0%; RECQ1 inh-1: 31.6µM*; BLM inh: -4.6%; APEX1 inh: 5.8%; RECQ1 inh-2: -1.9%

Results for CCN(CC)CCN1c2ccccc2Sc2ccc3ccccc3c21 ?
PI5P4K alpha inh: 0.5; FEN1 inh: -22.4%; KAT2A inh: 0.0%; RECQ1 inh-1: -7.2%; BLM inh: 1.3%; APEX1 inh: 11.3%

What do the screens show for `CC[C@H](C)N`?
KAT2A inh: -16.9%; RECQ1 inh-1: -12.7%; BLM inh: -2.2%; APEX1 inh: -4.9%

What do the screens show for `Cc1cc2nccc(/C=C/c3ccc(N(C)C)cc3)c2cc1C`?
FEN1 inh: -4.8%

Results for Cc1cnc2ccccc2c1C ?
FEN1 inh: -3.8%

What do the screens show for `COc1ccc(NC(=O)CSc2nc3ccsc3c(=O)n2CCCCCC(=O)O)cc1`?
PI5P4K alpha inh: 0.7; FEN1 inh: 2.9%; KAT2A inh: -6.4%; RECQ1 inh-1: -1.2%; BLM inh: 2.7%; APEX1 inh: -1.2%; RECQ1 inh conf: inconclusive; RECQ1 ADP FP: 12.9%
